From PubChem BioAssay
KDM5B inhibitor: Primary screen for KDM5B Histone Demethylases FDH-coupled qHTS; Lysine-specific demethylase 5B (Homo sapiens), Q9UGL1; KDM5B demethylase, FDH-coupled NADH fluorescence (FDH is formaldehyde dehydrogenase); AID 1347165, 2019; Potency, µM (series often up to 57.7 µM), hits mostly inhibitors; 220,000 tested, 2.6% active; active means well fitted inhibition curve with a large enough effect; further: nearly all actives have a fitted effect of over 70% in size
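Compound dilutions met 200 nM (final) KDM5BΔAP for 10 min at room temperature before substrate addition. The substrate mix held 12.5 µM H3K4me3 with cofactors 25 µM α-ketoglutarate and 50 µM Fe²⁺. NADH signal gain over 30 min defined activity.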
Of the large screens only hits and unclear results are named; the others gave an inactive call. The entries come from a sample that favours hits as a whole.

CCCc1noc(-c2ccn3c(CNC(=O)Cc4cccc(F)c4)nnc3c2)n1	KDM5B inhibitor 7.1µM
O=C(O)C1Cc2nc[nH]c2CN1C(=O)CCc1cn2ccccc2n1 (centres undefined)	KDM5B inhibitor 11µM
COCCN(CCOC)C(=O)COc1cc2oc(=O)cc(-c3ccccc3)c2cc1Cl	none
O=C(O)CCC(NC(=O)C12CC3CC(CC(C3)C1)C2)C(=O)O (centres undefined)	none
O=C(NCc1cccnc1)c1nc(-c2cc(Cl)cc(Cl)c2)c2ccccn12	none
COc1ccccc1CN1CCc2ncc(C(=O)Nc3ccccc3)n2CC1	none
Cc1ccc(-c2nc(C(=O)NCc3ccc(Cl)cc3)no2)cc1	none
COc1ccc(CNC(=O)c2cc3n(n2)CC(c2ccc(Cl)cc2)OC3)c(OC)c1 (centres undefined)	none
COc1ccc(-c2cc(N3CCC(NC(=O)c4ccccc4C)C3)n[nH]2)cc1 (centres undefined)	none
Cc1cccc(-c2nocc2CCC(=O)N2CCN(c3cccc(C)c3)CC2)c1	none
COc1ccc(C(=O)N2CCc3ccc(C(=O)NCc4cccnc4)cc32)cc1	none
O=C(Nc1ccccc1-c1nc(Cc2ccccc2)no1)c1cccnc1	none
COc1ccc(CNc2nc3ccccc3nc2NS(=O)(=O)c2cccc3nsnc23)cc1	none
COC[C@H]1CCCN1Cc1cn(-c2ccccc2)nc1-c1ccc(OC)cc1F	none
CC1CCCCC1NC(=O)CCCNC(=O)C(C)(C)C (centres undefined)	none
Cc1cc2ccccn2c1/C(=N/S(=O)(=O)c1cccs1)c1ccccc1	none
CCOc1ccc(C(=O)Nc2cnc3ccccc3c2)cc1OC	none
O=C(N[C@@H]1CN(c2ncccn2)C[C@H]1CO)c1cc2ccccc2[nH]1	KDM5B inhibitor 14µM
COCCOc1cc(-c2noc([C@@H]3CCCN3C3CCN(C)CC3)n2)ccn1	none
COc1cccc(CC(=O)N2CCCn3nc(C)c(-c4ccccc4-c4ccccc4)c32)c1	none
C#CCNC(=O)c1cc(-c2ccc(Cl)nc2)nc2c1cnn2C	KDM5B inhibitor 100µM
CCc1nnsc1C(=O)N(C)CCOc1ccc(C)cc1	none
CCN(CC)Cc1ccc(CNC(=O)c2cnn(-c3ccccc3)c2)cc1	none
CCc1noc(-c2cccn3c(CNC(=O)c4cccnc4)nnc23)n1	KDM5B inhibitor 32µM
O=C1COc2ccc(-c3ccncc3)nc2CN1Cc1ccccc1F	KDM5B inhibitor 35µM
CN1CCOc2c(C(=O)NCc3cccnc3)cc(-c3ccc(CO)cc3)cc21	KDM5B inhibitor 40µM
Cc1cn2c(=O)cc(CSc3ccccc3)nc2s1	none
COc1cccc(-c2cc(-c3c(C)noc3C)c3cncn3c2)c1OC	none
CCc1ccc(C(=O)CSc2nnc(-c3ccc(Cl)cc3)n2CCOC)cc1	none
Cc1cc(SCC(=O)NN2C(=O)NC3(CCC(C)CC3)C2=O)nc2c(C)cccc12 (centres undefined)	none
CCN(CCNC(=O)c1cc2c(s1)CN(C1CC1)C2)c1cccc(C)c1	none
C[C@@H](NC(=O)NC(C)(C)C)c1onc(-c2ccc(F)cc2)c1C(=O)O	none
Cn1c(SCC(=O)Nc2cccc(C#N)c2)nc2cc(-c3ccccc3)sc2c1=O	none
COCCn1ccc2c(C3=CCOCC3)nc(-c3ccc4cn[nH]c4c3)cc21	KDM5B inhibitor 39.8µM
COc1cccc(CC(=O)Nc2cccc(-c3nnc4n3CCCC4)c2)c1	none
Cc1ccccc1C1CCCN1S(=O)(=O)c1cnn(C(F)F)c1C (centres undefined)	none
O=C1CCN(S(=O)(=O)c2ccccc2)CCCN(Cc2ccc(C(F)(F)F)cc2)CCN1	none
CCCCCCn1nc(C(=O)OCC(=O)Nc2ccc(C(N)=O)cc2)c2ccccc2c1=O	none
COc1ccc(CN[C@H]2C[C@H]3C(=O)NC[C@@H](CCC(=O)NCc4ccccc4)N3C2)cc1	KDM5B inhibitor 35µM
CS(=O)(=O)N1CCCc2cc(C(=O)N(Cc3c(F)cccc3Cl)C3CC3)ccc21	none
CCc1cc(C(=O)N2CC=C(c3ccccc3)CC2)sc1C	none
Fc1ccccc1CN1CCC(NCC2CNc3ccnn3C2)CC1 (centres undefined)	none
CCn1cc(CN2CCCC(CNS(=O)(=O)c3ccc(OC)cc3)C2)cn1 (centres undefined)	none
O=C(/C=C/c1ccccc1)OCC1C(COC(=O)/C=C/c2ccccc2)C1(Cl)Cl (centres undefined)	none
O=C(Nc1ccc(Cl)cc1)N1Cc2[nH]cnc2C[C@H]1c1nc(-c2ccccc2)no1	none
CCCCN(CCCC)S(=O)(=O)c1nc(C)c(Cl)c(C)c1C#N	none
CC(=O)Oc1ccc2c(=O)c(-c3ccc(Cl)cc3)c(C(F)(F)F)oc2c1	none
O=C(CCN(Cc1cccs1)CC1CCCO1)Nc1ccccc1 (centres undefined)	none
CN1CC(=O)N(C2CCCCC2)Cc2c1ncnc2N1CCOCC1	none
Cc1ccc(-c2cc3c(=O)n(CCNC(=O)Cc4ccccc4Cl)ccn3n2)c(C)c1	none
COc1ccc(NC(=O)c2ccc3c(c2)NC(=O)CCS3)cn1	none
COc1cc(NC(=O)C2(n3cnnn3)CCCCC2)cc(OC)c1	none
Brc1ccc(CN2CCC(c3nc4ncccc4[nH]3)CC2)cc1	none
